This is a sample that favours compounds with a hit; in the whole collection about 3.6% have one here.
Pf apPOL block: Pf-apPOL DNA polymerase inhibition; Recombinant Pf-apPOL, molecular beacon fluorescence, 1.5 h; inhibition, % at 10 µM; actives 0.25% (n = 210,000)
mHTT CaM bind: mHTT-calmodulin interaction abrogation. inhibition, % at 15 µM. actives 3.6% (n = 190,000). AlphaScreen His-mHTT/GST-CaM binding, luminescence
Target sequence (P42858 whole entry, looked up, change not shown): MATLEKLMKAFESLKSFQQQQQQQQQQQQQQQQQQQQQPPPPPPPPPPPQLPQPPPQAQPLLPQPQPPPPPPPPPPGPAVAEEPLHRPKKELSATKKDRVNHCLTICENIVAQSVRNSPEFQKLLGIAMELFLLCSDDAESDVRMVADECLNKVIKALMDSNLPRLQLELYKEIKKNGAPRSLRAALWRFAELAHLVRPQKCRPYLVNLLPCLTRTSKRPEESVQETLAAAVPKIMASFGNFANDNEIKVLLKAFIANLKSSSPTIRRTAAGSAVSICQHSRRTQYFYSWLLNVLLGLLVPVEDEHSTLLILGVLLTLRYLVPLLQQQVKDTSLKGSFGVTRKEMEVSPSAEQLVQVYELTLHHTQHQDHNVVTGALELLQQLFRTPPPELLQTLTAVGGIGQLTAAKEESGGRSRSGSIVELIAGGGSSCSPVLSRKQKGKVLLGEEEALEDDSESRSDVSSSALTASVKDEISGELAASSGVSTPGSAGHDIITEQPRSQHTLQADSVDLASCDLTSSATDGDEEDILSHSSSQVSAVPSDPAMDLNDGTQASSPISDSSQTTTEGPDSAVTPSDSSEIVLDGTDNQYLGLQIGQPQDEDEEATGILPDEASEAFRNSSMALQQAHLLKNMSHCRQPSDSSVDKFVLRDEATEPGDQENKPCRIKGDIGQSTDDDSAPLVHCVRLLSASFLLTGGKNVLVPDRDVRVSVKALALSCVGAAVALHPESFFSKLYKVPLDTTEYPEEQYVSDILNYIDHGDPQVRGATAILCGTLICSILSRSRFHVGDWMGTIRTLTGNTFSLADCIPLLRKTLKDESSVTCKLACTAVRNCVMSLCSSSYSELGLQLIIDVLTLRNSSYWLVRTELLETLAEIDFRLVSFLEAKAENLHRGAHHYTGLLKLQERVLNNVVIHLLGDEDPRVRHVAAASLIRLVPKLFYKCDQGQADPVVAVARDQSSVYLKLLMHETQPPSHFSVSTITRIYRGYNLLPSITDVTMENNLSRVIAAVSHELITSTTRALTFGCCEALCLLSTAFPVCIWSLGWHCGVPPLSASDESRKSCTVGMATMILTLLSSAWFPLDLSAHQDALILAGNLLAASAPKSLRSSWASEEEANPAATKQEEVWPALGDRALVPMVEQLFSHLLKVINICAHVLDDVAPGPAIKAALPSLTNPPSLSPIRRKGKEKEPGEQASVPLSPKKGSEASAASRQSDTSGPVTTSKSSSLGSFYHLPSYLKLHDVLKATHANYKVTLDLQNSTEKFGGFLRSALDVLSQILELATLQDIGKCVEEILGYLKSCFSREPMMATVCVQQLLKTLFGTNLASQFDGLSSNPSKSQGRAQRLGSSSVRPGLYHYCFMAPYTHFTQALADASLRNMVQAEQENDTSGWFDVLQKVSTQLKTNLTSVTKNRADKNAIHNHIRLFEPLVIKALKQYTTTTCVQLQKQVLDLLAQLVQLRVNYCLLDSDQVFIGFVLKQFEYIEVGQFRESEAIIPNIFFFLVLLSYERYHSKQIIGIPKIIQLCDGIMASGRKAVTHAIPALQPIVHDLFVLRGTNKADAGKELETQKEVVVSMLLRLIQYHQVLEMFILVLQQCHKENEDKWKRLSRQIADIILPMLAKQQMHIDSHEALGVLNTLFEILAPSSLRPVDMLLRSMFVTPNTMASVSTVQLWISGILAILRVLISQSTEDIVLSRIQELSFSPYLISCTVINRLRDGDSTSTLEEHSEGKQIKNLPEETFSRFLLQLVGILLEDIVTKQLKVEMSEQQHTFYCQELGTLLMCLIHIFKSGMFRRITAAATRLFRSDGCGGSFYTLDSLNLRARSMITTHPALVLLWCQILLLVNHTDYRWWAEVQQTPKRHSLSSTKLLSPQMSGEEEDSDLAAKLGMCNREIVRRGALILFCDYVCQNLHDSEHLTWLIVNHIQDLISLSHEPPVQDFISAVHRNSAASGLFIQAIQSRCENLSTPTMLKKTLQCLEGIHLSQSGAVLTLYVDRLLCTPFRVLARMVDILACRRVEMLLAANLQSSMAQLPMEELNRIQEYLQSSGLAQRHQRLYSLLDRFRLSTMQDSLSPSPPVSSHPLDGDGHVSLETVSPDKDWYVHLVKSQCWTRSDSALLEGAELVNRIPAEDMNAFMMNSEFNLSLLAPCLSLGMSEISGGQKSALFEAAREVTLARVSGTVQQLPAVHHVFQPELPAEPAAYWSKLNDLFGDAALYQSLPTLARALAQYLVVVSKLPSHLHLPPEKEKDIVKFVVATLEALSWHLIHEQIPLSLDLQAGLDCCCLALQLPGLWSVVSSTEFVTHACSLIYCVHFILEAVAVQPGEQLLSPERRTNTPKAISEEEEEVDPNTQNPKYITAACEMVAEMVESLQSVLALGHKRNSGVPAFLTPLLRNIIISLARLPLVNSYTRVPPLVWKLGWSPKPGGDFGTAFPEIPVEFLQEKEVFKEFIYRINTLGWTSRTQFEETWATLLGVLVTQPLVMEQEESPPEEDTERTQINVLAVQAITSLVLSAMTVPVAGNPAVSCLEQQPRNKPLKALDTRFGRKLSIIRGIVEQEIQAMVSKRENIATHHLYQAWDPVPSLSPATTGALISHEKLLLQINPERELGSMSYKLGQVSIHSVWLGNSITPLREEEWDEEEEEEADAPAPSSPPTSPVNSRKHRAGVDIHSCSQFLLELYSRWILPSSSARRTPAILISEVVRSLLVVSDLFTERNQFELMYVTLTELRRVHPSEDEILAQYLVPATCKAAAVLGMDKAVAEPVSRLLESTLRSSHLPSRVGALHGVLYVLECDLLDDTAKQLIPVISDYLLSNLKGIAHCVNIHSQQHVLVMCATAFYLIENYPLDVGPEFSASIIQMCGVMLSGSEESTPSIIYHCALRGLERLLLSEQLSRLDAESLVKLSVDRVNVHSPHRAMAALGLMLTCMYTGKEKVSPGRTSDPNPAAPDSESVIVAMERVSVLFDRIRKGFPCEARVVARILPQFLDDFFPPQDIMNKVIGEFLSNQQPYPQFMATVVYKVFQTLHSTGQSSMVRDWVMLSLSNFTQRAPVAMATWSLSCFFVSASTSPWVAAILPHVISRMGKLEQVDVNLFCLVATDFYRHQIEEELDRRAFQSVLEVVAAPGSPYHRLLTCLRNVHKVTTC
Of the large screens only hits and unclear results are named; the others gave an inactive call. Rule as the data show it: active = inhibition above about 50%; inactive = the rest.

COc1ccc2c(c1)OC(=Cc1ccncc1)C2=O	none
CCC(C(=O)N1CCc2cn(CCOC)c3cccc(c23)C1)c1ccccc1 (stereo not drawn)	mHTT CaM bind 63
O=C1CSC(c2cccc([N+](=O)[O-])c2)N1c1ccc(Oc2ccccc2)cc1 (stereo not drawn)	mHTT CaM bind 78.0
CCCn1c(C2CCN(C(=O)NCc3ccco3)C2)nc2cccnc21 (stereo not drawn)	none
Cc1cccc(NC(=O)N2CCC3(CC2)Nc2cc(F)ccc2-n2cccc23)c1C	none
O=C(Cc1csc(NC(=O)c2cnccn2)n1)Nc1cccc(C(F)(F)F)c1	mHTT CaM bind 84.4
COc1ccc(CNC(=O)C2CCc3sc(C(=O)N4CCOCC4)cc3C2)cc1OC (stereo not drawn)	none
COc1cccc(C(=O)N2CCc3c(c(C(=O)NCc4ccc5c(c4)OCO5)nn3C)C2)c1	mHTT CaM bind 51
Cc1cccc(-c2noc(C3CCCN3C(=O)NC(C)C)n2)c1 (stereo not drawn)	none
O=C(CS(=O)(=O)Cc1ccccc1)Nc1nc(-c2cc3ccccc3o2)cs1	none
O=C(NCc1ccccn1)C1CC(=O)N(CCc2c[nH]c3ccc(Cl)cc23)C1 (stereo not drawn)	mHTT CaM bind 92
O=C(Nc1nc2c(F)cccc2s1)c1ccc([N+](=O)[O-])o1	none
COc1ccc2cccc(NC(=O)c3c[nH]c4ccccc34)c2n1	mHTT CaM bind 58
CN(C)C(=O)c1cc2cn(C3CCCC3)cc2s1	none
CC(C)Cc1ccc(S(=O)(=O)N2CCc3nc[nH]c3C2)cc1	none
COc1cccc(C2C3CN(Cc4ccccc4)CC=C3C(C(=O)O)=C(N)C2(C#N)C#N)c1 (stereo not drawn)	Pf apPOL block 93.7
CC(=O)Nc1nc(C)c(-c2csc(Nc3ccccn3)n2)s1	mHTT CaM bind 54
COc1ccc(C(=S)NN)cc1	mHTT CaM bind 58.2 (no result: Pf apPOL block)
CCc1nc2cc(-c3noc(-c4ccc5ccccc5n4)n3)ccc2o1	none
CCOC(=O)COc1ccc2c(c1)OC(=CC=Cc1ccccc1)C2=O	none
COc1cc2oc(-c3ccccc3)cc(=O)c2c(O)c1CN(C)C	mHTT CaM bind 100.3
COc1ccc(NC(=O)c2cn(-c3cc(N4CCCCC4)ncn3)cn2)cc1Cl	none
O=C(CCN1CCOCC1)NCC1OCCc2ccccc21 (stereo not drawn)	none
Cc1c(CC(Cl)(Cl)Cl)c2c(n1-c1ccc([N+](=O)[O-])cc1)CCCC2=O	mHTT CaM bind 73.0
CCOc1ccc(-c2[nH]nc3c2C(c2cn[nH]c2-c2ccc(F)cc2)C(C#N)=C(N)O3)cc1 (stereo not drawn)	none
Cc1nc(N)sc1-c1csc(Nc2cccc(C(=O)O)c2)n1	none
O=C(C1CCN(c2cc(N3CCCCC3)ncn2)CC1)N1CCC2(CC1)OCCO2	none
Cc1cc2c(cc1C)N[C@]1(C[C@H]3CCCC(=O)N4CC[C@@H](C1)[C@@H]34)C(=Nc1ccccc1C)N2	none
COc1cc(C(=O)Nc2cc(C)cc(C)n2)cc(OC)c1OC	none
COc1ccc(-c2cc3c(=O)n(CC(=O)Nc4ccc(C)c(F)c4)ccn3n2)cc1OC	none
Nc1ccccc1-n1cnc2ccccc21	none (no result: Pf apPOL block)
Cc1ccc2[nH]c3c(c2c1)CCCC3NCc1ccc(Cl)cc1 (stereo not drawn)	mHTT CaM bind 73
O=C(NCc1ccccc1Cl)c1ccc(NCC2CCCO2)c([N+](=O)[O-])c1 (stereo not drawn)	none
Cc1ccc(COCc2nn(C)c3c2CN(C(=O)Nc2ccccc2F)CC3)cc1	none
O=C(c1nc(-c2cccc(F)c2)n2c1CCCCC2)N1CCN(c2ccccc2)CC1	mHTT CaM bind 78.0
O=C(NCc1cccs1)C1CCCN(c2ccc(-n3cccn3)nn2)C1 (stereo not drawn)	mHTT CaM bind 57
CCc1ccc(C(=O)N2CCC3(C2)C(=O)Nc2ccccc23)cc1 (stereo not drawn)	none
N#C/C(=C\c1ccc(-c2ccc3c(c2)C(=O)NC3=O)o1)c1nc2ncc(Br)cc2[nH]1	mHTT CaM bind 73
Cc1ccc(C(=O)NCc2ccc(Cl)cc2)c(Cl)c1	none
CCCOC(=O)C1=CN(C)S(=O)(=O)N=C1C	none
Cc1nc2c(C(=O)NC3CCCC(C)C3C)cnn2c(C)c1Cc1ccc(F)cc1 (stereo not drawn)	none
Cc1nc(CNC(=O)C2CCCN2S(=O)(=O)c2c(C)noc2C)cs1 (stereo not drawn)	none
CCCN1C(=O)Cc2cc(C(=O)N3CCN(c4ccccc4C)CC3)ccc21	mHTT CaM bind 55
CCSc1nnc(NC(=O)Cc2csc(Nc3cccc(C(F)(F)F)c3)n2)s1	none
COc1cc(/C=C2\C(=O)ON=C2C)ccc1OCc1cccc(F)c1	mHTT CaM bind 100.0
CCCC(=O)N1CCc2cc(OC)c(OC)cc2C1COc1ccc(OC)cc1 (stereo not drawn)	none
O=C(NC1CCc2[nH]c3ccc(Br)cc3c2C1)C1CC=CCC1 (stereo not drawn)	mHTT CaM bind 98.0
CCOc1ccc(C(C)C)cc1S(=O)(=O)NCCn1ncccc1=O	none
O=[N+]([O-])c1ccc(Nc2nc(-c3ccncc3)cs2)cc1	none
CS(=O)(=O)c1ccc(Nc2nc(C(=O)NCc3ccco3)cs2)cc1	none
Cc1ccc(C2Nc3ccc4ncccc4c3C3=C2C(=O)CCC3)cc1 (stereo not drawn)	none
O=C1NN=C(CSc2nnnn2-c2ccc(Cl)cc2)Oc2ccccc21	none (no result: Pf apPOL block)
O=C(Nc1ccc2c(c1)OCCO2)c1ccccc1-c1n[nH]c2c1CCCC2	none
CC(C)C(=O)NC(c1ccccc1Cl)c1ccc2cccnc2c1O (stereo not drawn)	mHTT CaM bind 100.0
CC(=O)C1=C(C)NC(SCC(=O)c2ccc(Cl)cc2)=C(C#N)C1c1cccc([N+](=O)[O-])c1 (stereo not drawn)	none
COCCCNC(=O)N1CCc2cn(CCOC)c3cccc(c23)C1	none
Cc1ccc(NC(=O)Cn2c(-c3ccccc3F)nc3ccccc3c2=O)cc1Cl	none
O=[N+]([O-])c1cc([N+](=O)[O-])c2cc(-c3ccco3)[nH]c2c1	mHTT CaM bind 53 (no result: Pf apPOL block)
CCn1c(=O)c(N2CCCC(C(=O)NC3CCCCCCC3)C2)nc2ccccc21 (stereo not drawn)	mHTT CaM bind 64
O=C(CCC1CCCN(C(=O)Nc2ccccc2)C1)NCc1cc(F)cc(F)c1 (stereo not drawn)	none
Cc1cc(C(=O)NCCC2CCCCN2S(=O)(=O)c2cccs2)c(C)o1 (stereo not drawn)	none
CC(C)C[C@H](CO)N(Cc1ccccc1)S(=O)(=O)N(Cc1ccccc1)[C@@H](CO)CC(C)C	mHTT CaM bind 75
CCN(C)C(=O)c1ccccc1N1CCC(NC(=O)c2ccccc2Cl)CC1	none
O=C(Nc1ccccc1)c1ccc(Cl)c(S(=O)(=O)Nc2cccc([N+](=O)[O-])c2)c1	none
Cn1c(N2CCC(C(=O)Nc3ccccc3)CC2)cc(=O)n(C)c1=O	none
CN1C(=O)C(C)(C(=O)NC2CCCCCC2)Oc2cccnc21 (stereo not drawn)	none
COc1ccc([C@@H]2C[C@@H](c3ccccc3)Oc3cc(C)cc(C)c32)cc1	none
C[C@@H](c1ccccc1)N1C[C@H](COCc2ccccc2)Oc2cc(N3CCC[C@H]3C(N)=O)ccc2S1(=O)=O	none
CCOc1ccc(-n2c(SCC(=O)Nc3ccc(CC)cc3)nc3c(c2=O)SCC3)cc1	none
CCCCC(=O)NC(c1ccccc1Cl)c1ccc2cccnc2c1O (stereo not drawn)	mHTT CaM bind 99
Cc1ccc(CC(=O)Nc2nnc(C3CC(=O)N(c4ccccc4)C3)o2)cc1 (stereo not drawn)	none
COCCN1COc2ccc3c(=O)c(Oc4cccc(OC)c4)c(C(F)(F)F)oc3c2C1	none
CCc1ccccc1NC(=O)C1CCN(c2nnc3ccccn23)CC1	none
CCOc1ccccc1NC(=O)c1c(NCc2cc(OC)ccc2OC)sc2c1CCC2	none
